Reference: PubChem BioAssay (NCI)
The panel holds about 79,000 compounds, 15% with a hit somewhere; the sample as a whole holds those more often. Activity calls are given as the source filed them. No stated cut-off is given here; in the data, active means growth inhibition above about 70%; inactive means the rest.

Tests used:
[1] = NCI Yeast Anticancer Drug Screen. Data for the rad52 strain (AID 147);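 further: 0% = growth of vehicle-treated control cultures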; conditions: S. cerevisiae rad52 mutant growth inhibition, active compounds read high
Procedure, shortened: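 The repair-mutant yeast strain was incubated with compounds, then growth was read and inhibition derived relative to vehicle.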

[2] = NCI Yeast Anticancer Drug Screen. Data for the wt1 strain (AID 149);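 further: 0% = growth of vehicle-treated wt1 cultures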; conditions: S. cerevisiae wt1 strain (SPY 50644) growth inhibition, active compounds read high
Procedure, shortened: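 Each compound is tested on wt1 yeast and the loss of growth versus vehicle gives the inhibition value.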

[3] = NCI Yeast Anticancer Drug Screen. Data for the rad50EPP+ strain (AID 151);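 further: 0% = growth of vehicle-treated control cultures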; conditions: S. cerevisiae rad50 mutant strain, active compounds read high
Procedure, shortened: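 Vehicle-normalised growth inhibition; rad50EPP+ yeast strain, altered in DNA damage repair, compound-treated.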

[4] = NCI Yeast Anticancer Drug Screen. Data for the mgt1 strain (AID 153); conditions: S. cerevisiae mgt1 mutant growth inhibition, active compounds read high
Procedure, shortened: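 Vehicle-normalized growth inhibition is determined in mgt1 yeast, a strain selected for a defined alteration in DNA repair or cell cycle control.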

[5] = NCI Yeast Anticancer Drug Screen. Data for the rad50 strain (AID 155);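 further: 0% = growth of vehicle-only cultures of the same strain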; conditions: S. cerevisiae rad50 strain growth inhibition, active compounds read high
Procedure, shortened: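 Vehicle-treated cultures provide the reference for the growth inhibition reported for compound-exposed, repair-deficient yeast.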

[6] = NCI Yeast Anticancer Drug Screen. Data for the mec2-1 strain (AID 157); conditions: S. cerevisiae mec2-1 strain, active compounds read high
Procedure, shortened: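 Mutant yeast (mec2-1) grown with compound; growth inhibition relative to vehicle control reported.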

[7] = NCI Yeast Anticancer Drug Screen. Data for the rad14 strain (AID 159);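 further: 0% = growth of vehicle-treated control cultures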; conditions: S. cerevisiae rad14 strain growth inhibition, active compounds read high
Procedure, shortened: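 Inhibition of growth is reported for a repair-deficient yeast mutant following compound treatment, calculated relative to cultures that received vehicle.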

[8] = NCI Yeast Anticancer Drug Screen. Data for the sgs1 mgt1 strain (AID 161);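 further: 0% = growth of cultures given vehicle only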; conditions: S. cerevisiae sgs1 mgt1 strain, active compounds read high
Procedure, shortened: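 This yeast growth screen uses a strain with defined DNA-repair lesions; compound-treated growth is compared with vehicle-treated growth.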

[9] = NCI Yeast Anticancer Drug Screen. Data for the cln2 rad14 strain (AID 165);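 further: 0% = growth equal to vehicle treated cultures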; conditions: S. cerevisiae cln2 rad14 strain, active compounds read high
Procedure, shortened: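 Readout is yeast growth inhibition versus vehicle-treated controls, using a strain with cln2 and rad14 alterations exposed to compound.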

[10] = NCI Yeast Anticancer Drug Screen. Data for the bub3 strain (AID 167); conditions: S. cerevisiae bub3 mutant strain, active compounds read high
Procedure, shortened: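 Mutant yeast screening strain plus compound; vehicle-treated cultures serve as the 0% inhibition reference.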

[11] = NCI Yeast Anticancer Drug Screen. Data for the wt2 strain (AID 169); conditions: S. cerevisiae wt2 strain growth inhibition, active compounds read high
Procedure, shortened: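 Against vehicle-treated controls, the growth of yeast exposed to each compound was compared, and the inhibition was recorded.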

[12] = NCI Yeast Anticancer Drug Screen. Data for the mlh1 strain (AID 171);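 further: 0% = growth of vehicle-treated control cultures of the same strain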; conditions: S. cerevisiae mlh1 strain growth inhibition, active compounds read high
Procedure, shortened: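 Measured: yeast growth. Reference: vehicle-treated controls. Organism: strain with a defined alteration affecting DNA damage repair or cell cycle control, treated with compound.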

[13] = NCI Yeast Anticancer Drug Screen. Data for the mlh1 rad18 strain (AID 175); conditions: S. cerevisiae mlh1 rad18 strain growth inhibition, active compounds read high
Procedure, shortened: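 Genetically defined yeast (DNA repair-deficient) exposed to compounds; growth inhibition determined relative to vehicle.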

[14] = NCI Yeast Anticancer Drug Screen. Data for the rad18 strain (AID 177); conditions: S. cerevisiae rad18 mutant growth inhibition, active compounds read high
Procedure, shortened: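 Vehicle-treated cultures served as the baseline for scoring compound-induced growth inhibition in DNA-repair-mutant yeast.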

[15] = NCI Yeast Anticancer Drug Screen. Data for the CLN2oe strain (AID 163);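 further: 0% = growth of vehicle-only control cultures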; conditions: S. cerevisiae CLN2oe strain, active compounds read high
Procedure, shortened: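 Compounds are applied to yeast harbouring a defined cell-cycle control change; reduced growth compared with vehicle-treated controls gives the value.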

[16] = at 5.0 µM (retest, dose inferred, filed as 0.5)
[17] = at 50.0 µM (retest, dose inferred, filed as 5.0)

Measured: growth inhibition

CC(=O)Nc1ccc(SC(C)=O)cc1
active: [1]; at 100.0 µM 86% | [2]; at 100.0 µM 85% | [4]; at 100.0 µM 86% | [5]; [16] 80% | [5]; [17] 100% | [5]; at 50.0 µM 70.7% | [5]; at 100.0 µM 86% | [6]; [16] 72% | [6]; [17] 100% | [6]; at 100.0 µM 86% | [7]; at 100.0 µM 88% | [8]; [17] 78% | [9]; [17] 85% | [10]; [17] 77% | [10]; at 100.0 µM 87% | [11]; at 100.0 µM 88% | [12]; at 100.0 µM 86% | [13]; [17] 100% | [13]; at 50.0 µM 72.3% | [14]; at 100.0 µM 84%
inactive: [1]; at 1.2 µM 0% | [1]; at 3.7 µM -21% | [1]; at 11.0 µM -2% | [1]; at 33.0 µM 58% | [2]; at 1.2 µM -36% | [2]; at 3.7 µM -30% | [2]; at 11.0 µM -18% | [2]; at 33.0 µM 43% | [3]; at 1.2 µM -29% | [3]; at 3.7 µM -22% | [3]; at 11.0 µM -6% | [3]; at 33.0 µM -1% | [3]; at 100.0 µM 29% | [4]; at 1.2 µM -55% | [4]; at 3.7 µM -45% | [4]; at 11.0 µM -32% | [4]; at 33.0 µM 44% | [5]; at 1.2 µM -29% | [5]; at 3.7 µM -4% | [5]; at 11.0 µM 7% | [5]; at 33.0 µM 59% | [6]; at 1.2 µM -41% | [6]; at 3.7 µM -45% | [6]; at 11.0 µM -9% | [6]; at 33.0 µM 62% | [6]; at 50.0 µM 56.8% | [7]; at 1.2 µM -27% | [7]; at 3.7 µM -38% | [7]; at 11.0 µM -5% | [7]; at 33.0 µM 56% | [8]; [16] -6% | [8]; at 50.0 µM 60.6% | [9]; [16] 44% | [9]; at 50.0 µM 66.7% | [10]; at 1.2 µM -25% | [10]; at 3.7 µM -6% | [10]; [16] 18% | [10]; at 11.0 µM 0% | [10]; at 33.0 µM 63% | [10]; at 50.0 µM 55.6% | [11]; at 1.2 µM -22% | [11]; at 3.7 µM -23% | [11]; at 11.0 µM -10% | [11]; at 33.0 µM 54% | [12]; at 1.2 µM -25% | [12]; at 3.7 µM -26% | [12]; at 11.0 µM 6% | [12]; at 33.0 µM 54% | [13]; [16] 60% | [14]; at 1.2 µM -28% | [14]; at 3.7 µM -10% | [14]; at 11.0 µM -4% | [14]; at 33.0 µM 52%

O=C1CSC(/C=C/c2ccccc2)N1c1ccc(-c2ccc(-n3c(-c4ccccc4)nc4ccccc4c3=O)cc2)cc1 (stereo not drawn)
inactive: [1]; at 1.2 µM -2% | [1]; at 3.7 µM 1% | [1]; at 11.0 µM 4% | [1]; at 33.0 µM 15% | [1]; at 100.0 µM 61% | [2]; at 1.2 µM -2% | [2]; at 3.7 µM -2% | [2]; at 11.0 µM -3% | [2]; at 33.0 µM -6% | [2]; at 100.0 µM 14% | [3]; at 1.2 µM 2% | [3]; at 3.7 µM 10% | [3]; at 11.0 µM 19% | [3]; at 33.0 µM 28% | [3]; at 100.0 µM 29% | [4]; at 1.2 µM -2% | [4]; at 3.7 µM -2% | [4]; at 11.0 µM -4% | [4]; at 33.0 µM 19% | [5]; at 1.2 µM -1% | [5]; at 3.7 µM 3% | [5]; [16] -9% | [5]; at 11.0 µM 5% | [5]; at 33.0 µM 22% | [5]; at 100.0 µM 58% | [6]; at 1.2 µM -1% | [6]; at 3.7 µM 0% | [6]; [16] 0% | [6]; at 11.0 µM 1% | [6]; at 33.0 µM 7% | [6]; [17] 45% | [6]; at 50.0 µM 42.5% | [6]; at 100.0 µM 67% | [7]; at 1.2 µM 1% | [7]; at 3.7 µM 2% | [7]; at 11.0 µM 9% | [7]; at 33.0 µM 31% | [8]; [16] -1% | [8]; [17] 5% | [15]; at 1.2 µM 2% | [15]; at 3.7 µM -1% | [15]; at 11.0 µM -6% | [15]; at 33.0 µM -9% | [15]; at 100.0 µM 22% | [9]; [16] 9% | [9]; [17] 42% | [9]; at 50.0 µM 32.5% | [10]; at 1.2 µM 4% | [10]; at 3.7 µM 12% | [10]; [16] -6% | [10]; at 11.0 µM 22% | [10]; at 33.0 µM 35% | [10]; [17] 65%
active: [4]; at 100.0 µM 81% | [5]; [17] 78% | [5]; at 50.0 µM 75.5% | [7]; at 100.0 µM 79% | [8]; at 50.0 µM 87.2% | [10]; at 50.0 µM 75% | [10]; at 100.0 µM 79%
